BRCA1 expr up: qHTS Assay to Identify Small Molecule Activators of BRCA1 Expression; MCF7-BRCA1-FFLuc reporter, luminescence, 48 h; response scale: scaled: vehicle 0%, 10 µM genistein 100%; Potency, µM (titrated, usually from 46.1 µM), for inactives: at the top dose activation, hits mostly activators; 1.1% of 380,000 active; AID 624202, 2012; also: potency is read from the fitted curve at half-maximal effect; nearly all actives have a fitted effect of over 80% in size
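Cells: MCF7-BRCA1-FFLuc, 2000/well. Exposure: 48 h, 37 °C, 5% CO2. Read: luminescence, 15 min post-substrate. Controls: genistein 10 microM (maximal activation), DMSO (neutral).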
Nrf2 ARE act: qHTS of Nrf2 Activators | AID 624171, 2012 | AREc32 ARE-luciferase reporter (MCF7-derived line), luminescence, 24 h | Potency, µM (highest dose often 46.1 µM), without a hit: at the highest dose activation, hits mostly activators | 0.31% of 410,000 active; also: potency is read from the fitted curve at half-maximal effect; % of control where 0% means no effect; nearly all actives have a fitted effect of over 65% in size
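Luciferase luminescence (Steady-Glo, 30 min at room temperature) served as the read-out of ARE activation in AREc32 cells treated with compounds for 24 hr at 37 deg C.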
p53 reactivation: qHTS assay for re-activators of p53 using a Luc reporter. 0.063% of 320,000 active. Potency, µM (titrated, usually from 92.2 µM), for the others: top-dose activity change, positive = activation, usual class: activators. H1299 p53-A138V BP100-luciferase reporter, luminescence, 24 h; also: potency is read from the fitted curve at half-maximal effect; % of control where 0% means no effect; nearly all actives have a fitted effect of over 45% in size
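H1299 (p53-null), stable ts p53-A138V + BP100-Luc; 1000 cells/well, Opti-MEM/10% FBS; cpd 4 pt, 1:5; 24 h, 37 deg C, 5% CO2; detection reagent 10 min RT; luminescence.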
A549 viability: Nrf2 qHTS screen for inhibitors: counterscreen for cytotoxicity; A549 ARE-Fluc cells, CellTiter-Fluor viability, 18-24 h; 0.16% of 390,000 active; Potency, µM (highest dose often 46 µM), inactives show at the top dose activity change, negative = cytotoxicity, hits mostly inhibitors; AID 504648, 2011; also: potency is read from the fitted curve at half-maximal effect; % is scaled to controls: 0 for no effect and ±100 for the full control effect
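A549 ARE_Fluc cells in 5% FBS OPTI-MEM were exposed to compounds in concentration-response for 18-24 h at 37 deg C. Viability was read by CellTiter-Fluor fluorescence (Ex 405/Em 525) after 30 min, before the luciferase read.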
IL-2 act: qHTS of IL-2 Activators; IL-2 activation reporter assay, cell-based qHTS; stimulated with anti-CD3/CD4/CD28 beads; in transgenic mouse T cells; activation, % (series mostly up to about 46 µM); 0.065% of 360,000 active; AID 652025, 2013; in the data active = activation above about 50%; inconclusive = mostly about 30% to 49%; also: 0% is about no effect
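Readout: EGFP and DsRed signals by fluorescent plate cytometry. Unstimulated transgenic mouse T cells received compound 60 min before antibody-bead stimulation, then incubated 18 h at 37 degrees C.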
Nrf2 inh: Nrf2 qHTS screen for inhibitors | 2.1% of 360,000 active | A549 ARE-Fluc reporter, luciferase luminescence, 18-24 h | Potency, µM (series often up to 46 µM), without a hit: at the top dose activity change, negative = inhibition, hits mostly inhibitors; also: potency is read from the fitted curve at half-maximal effect; % is scaled to controls: 0 for no effect and ±100 for the full control effect; nearly all actives have a fitted effect of over 60% in size
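A549 ARE_Fluc cells, 5000/well, 5% FBS OPTI-MEM; compounds in dose-response, 18-24 h at 37 °C/5% CO2; CellTiter-Fluor viability read (Ex 405/Em 525), then BugLite luciferase luminescence = Nrf2 activity.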
Starred values were filed as active, the others as inactive; ? = inconclusive; . = no result given; [ ] = dose if it differs, or a comment. This is a sample that favours compounds with a hit; in the whole collection about 3.2% have one here. Unless noted, calls follow the shape of the dose curve; as a rule, active = well fitted curve in the direction sought with a large enough effect; inconclusive = small, poorly fitted or top-dose-only effect, or another doubt; inactive = no such curve, though single readings can be large; an effect the other way counts as inactive or inconclusive.

SMILES	BRCA1 expr up	Nrf2 ARE act	p53 reactivation	A549 viability	IL-2 act	Nrf2 inh
O=C(COc1ccccc1-c1nc(-c2ccccc2)no1)Nc1ccccc1[N+](=O)[O-]	22%	22%	.	4%	.	18µM*
CN(CC(=O)Nc1ccc(F)c(F)c1F)C(=O)c1ccc2c(c1)NC(=O)CS2	-17%	3%	-14%	-6%	1	?
O=C(COc1ccccc1C(=O)Nc1ccccc1)Nc1cccc(Cl)c1	-39%	.	.	.	.	.
CCc1ccc(NC(=O)c2nc(S(=O)(=O)Cc3ccccc3)ncc2Cl)cc1	.	.	-42%	.	.	.
O=C(Nc1ccc2nc(-c3ccc(Br)o3)[nH]c2c1)c1ccco1	6.3µM*	6%	3%	-7%	-2	.
CCc1noc(-c2ccc(N3CCC(C)CC3)c([N+](=O)[O-])c2)n1	8.9µM*	3%	.	3%	.	18%
CC1=Nc2ccccc2/C1=C(/C)c1c(C)[nH]c2ccccc12	-1%	.	.	.	.	.
CC(C)C1N=C(c2ccc3c(c2)OCO3)CC(c2ccccc2O)N1 (configuration not stated)	0%	?	?	-9%	-2	23%
CCc1cccc(-n2c(C)nc3c(cnn3-c3ccc(Cl)cc3)c2=O)c1	-36%	-1%	.	0%	.	16µM*
COc1ccc(NC(=O)CSC2=Nc3ccccc3C3=NC(CCC(=O)NCc4ccc(F)cc4)C(=O)N23)cc1Cl (configuration not stated)	.	0%	.	-26%	.	?
O=C1CCc2cc(S(=O)(=O)Nc3ccccn3)ccc2N1	.	.	.	12%	.	15%
COc1ccccc1Cc1nc2ccccc2nc1SCC(=O)Nc1cccc(Cl)c1C	.	-1%	.	2%	.	.
CC(C)(C)C(=O)Cn1ncc(N2CCCC2)c(Br)c1=O	10µM*	16%	5%	-1%	-2	.
C=CCNC(=O)/C(C#N)=C/c1c(N(Cc2ccccc2)Cc2ccccc2)nc2ccccn2c1=O	-71%	1%	-21%	?	-1	26µM*
Cc1c(C(=O)N2CCc3ccccc32)oc2c1C(=O)CC(C)(C)C2	13µM*	3%	?	0%	-1	.
CCCSc1nsc(NC(=O)CCC)n1	1.4µM*	3%	26%	1%	2	?
CCOC(=O)c1ccc(NC(=O)c2c(-c3c(F)cccc3Cl)noc2C)cc1	.	6%	.	0%	.	12%
CSc1cccc(NC(=O)C2CCN(c3nc4ccccc4[nH]3)CC2)c1	.	4%	.	-3%	.	.
COc1ccc(/C=N\NC(=O)c2ccccc2F)cc1COc1ccc(F)cc1F	-21%	0%	10%	?	-4	-17%
O=C(Nc1ccc(Cl)cn1)Nc1ccc(Cl)cn1	39%	1%	3%	0%	-1	?
COc1ccc([C@H]2CC(=O)C=C(c3cc(Cl)ccc3C)C2)cc1	0%	3%	-3%	-1%	-1	6%
C#CCN1C(=O)S/C(=C\c2ccc(N3CCOCC3)cc2C)C1=O	74%	2%	15%	-4%	203*	6%
O=C(NC(=S)Nc1ccc(N2CCOCC2)c(Cl)c1)c1cncc(Br)c1	11%	0%	-7%	11%	-1	-4%
O=C(CSc1cn(CC(=O)N2CCCCCC2)c2ccccc12)Nc1ccccc1F	.	1%	.	-11%	.	21µM*
Cc1cc(C)c(NS(=O)(=O)c2ccc3c(c2)CC(C)N3C(=O)C2CCC2)c(C)c1 (configuration not stated)	.	0%	.	-5%	.	21µM*
SMILES	BRCA1 expr up	Nrf2 ARE act	p53 reactivation	A549 viability	IL-2 act	Nrf2 inh
Cc1ccc(CNC(=O)c2cnn(-c3cccc(C)c3)c2C2CCN(C(=O)OC(C)(C)C)CC2)cc1	.	0%	.	-27%	.	18µM*
COc1ccccc1C(=O)Oc1ccc2c(c1)O/C(=C\c1ccncc1)C2=O	31%	?	1%	4%	0	-3%
Cc1ccc(C(=O)N/C(=C\c2ccc(Br)cc2)c2nc(=S)[nH][nH]2)cc1	-16%	3%	-8%	26µM*	-2	?
Cc1cccc(NC(=O)c2nc[nH]c2C(=O)NCCCCCNC(=O)OC(C)(C)C)c1	-69%	-5%	-18%	?	-1	21µM*
CC(C)(C)NC(=O)C1C(c2ccc(C(F)(F)F)cc2)=Nc2ccccc2N1C(=O)c1cccc(C(F)(F)F)c1 (configuration not stated)	.	.	.	.	0	.
Cc1cc2c(s1)c1cnn(Cc3ccccc3F)c(=O)c1n2Cc1ccccc1F	.	.	.	6%	.	-16%
COc1ccc(C(=O)C(C)Oc2cccc(NC(=O)c3cccc([N+](=O)[O-])c3)c2)cc1 (configuration not stated)	-36%	0%	-6%	-9%	-4	26µM*
Cc1cccc(NC(=O)C2CCN(S(=O)(=O)c3cccc4nsnc34)CC2)n1	0%	-1%	-6%	-2%	-1	?
CC(C)(C)C(=O)NCCCc1nc2ccccc2n1CCCOc1ccc(Cl)cc1	-45%	2%	-3%	?	1	23µM*
O=C(Nc1nc(=O)c2ccccc2s1)c1ccccc1	-62%	2µM*	?	-2%	-1	?
COc1ccc(C(=O)c2sc(Nc3cccc(OC)c3)c(C(=O)Nc3cccc(C)c3C)c2N)cc1	-64%	7%	2%	?	3	23µM*
CC1(C)CC(=O)C2=C(C1)NC1=C(C(=O)c3ccccc31)C2c1ccccc1 (configuration not stated)	-33%	3%	-10%	?	-2	-21%
O=C(COc1ccccc1)Nc1nc2ccccc2[nH]1	13µM*	5%	8%	-17%	0	14%
O=S(=O)(c1ccc2ccccc2c1)N1CCN(c2ccc(O)cc2)CC1	-42%	9%	-4%	-1%	0	10µM*
O=C(CNC(=O)c1ccccc1)OC(C(=O)Nc1ccc2c(c1)OCO2)c1ccccc1 (configuration not stated)	.	.	.	-3%	.	1%
O=C(Nc1ccc(Br)cn1)c1coc(=O)c(Br)c1	-7%	18µM*	15%	-1%	7	?
